# Laboratory results: PubChem BioAssay (EPA / NIEHS)
# Where “and” joins values, the source holds several entries; their conditions need not be identical. Equal entries are not always repeated. Calls of active or inactive are those of the source. Rule for the calls: active = hit-call score of the fitted dose curve at least 0.9, where 1 is the maximum; inactive = score below 0.9.
# Legend:
# [1] = read-out: Epidermal growth factor receptor (EGFR), EGFR (gene 1956); assay: BSK_hDFCGF_EGFR: BioMAP Diversity Plus: hDFCGF Assay for Epidermal growth factor receptor (EGFR) Biomarker Activity (AID 2283057); conditions: primary human foreskin fibroblasts; actives raise or lower the signal
# In short: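 Primary human foreskin fibroblasts were exposed to compound for 24 h, after which cell-surface EGFR was quantified by ELISA. Activity was fitted bidirectionally against the DMSO negative control as baseline.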
# [2] = read-out: Interleukin-8 (IL8), CXCL8 (gene 3576); assay: BSK_hDFCGF_IL8: BioMAP Diversity Plus: hDFCGF Assay for Interleukin-8 (IL8) Biomarker Activity (AID 2283058); conditions: primary human foreskin fibroblasts; actives raise or lower the signal
# In short: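 Primary human foreskin fibroblasts (hDFCGF system) dosed with chemical; IL-8 measured by ELISA 24 hours later. Bidirectional curve fitting relative to DMSO baseline; cytotoxicity tracked in parallel cultures by SRB total protein staining.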
# [3] = BSK_hDFCGF_Proliferation: Cell Proliferation Assessment in the BioMAP Diversity Plus: hDFCGF Assay (AID 2283059); conditions: primary human foreskin fibroblasts;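 note: curves fitted for both rise and fall of signal versus DMSO baseline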
# In short: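 Total protein read at 560 nm after 0.1% SRB staining of TCA-fixed human skin fibroblasts, […]. Activity is fitted in both directions relative to DMSO as baseline.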
# [4] = BSK_hDFCGF_SRB: Viability Assessment in the BioMAP Diversity Plus: hDFCGF Assay (AID 2283061); conditions: primary human foreskin fibroblasts;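 note: cells exposed to compound for 24 h before the read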
# In short: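 Human foreskin fibroblasts in 96-well plates were treated 24 h. Total protein was measured by 0.1% SRB staining after 10% TCA fixation, read at 560 nm. Data were fitted bidirectionally against DMSO.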
# [5] = read-out: TIMP metallopeptidase inhibitor 1 (TIMP1), TIMP1 (gene 7076); assay: BSK_hDFCGF_TIMP1: BioMAP Diversity Plus: hDFCGF Assay for TIMP metallopeptidase inhibitor 1 (TIMP1) Biomarker Activity (AID 2283062); conditions: primary human foreskin fibroblasts; actives raise or lower the signal
# In short: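 Human foreskin fibroblast primary cultures dosed for 24 h; secreted/surface TIMP-1 quantified by ELISA. Bidirectional curve fitting against DMSO baseline; cytotoxicity tracked in parallel cultures by SRB total-protein staining.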
# [6] = read-out: Vascular cell adhesion molecule 1 (VCAM1), VCAM1 (gene 7412); assay: BSK_hDFCGF_VCAM1: BioMAP Diversity Plus: hDFCGF Assay for Vascular cell adhesion molecule 1 (VCAM1) Biomarker Activity (AID 2283065); conditions: primary human foreskin fibroblasts; actives raise or lower the signal
# In short: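 Human foreskin fibroblast primary cells dosed with chemical, VCAM-1 measured by ELISA at 24 h. Bidirectional curve fitting relative to DMSO as negative control/baseline.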
# [7] = read-out: Plasminogen activator inhibitor-1 (PAI1), SERPINE1 (gene 5054); assay: BSK_hDFCGF_PAI1: BioMAP Diversity Plus: hDFCGF Assay for Plasminogen activator inhibitor-1 (PAI1) Biomarker Activity (AID 2283066); conditions: primary human foreskin fibroblasts; actives raise or lower the signal
# In short: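 Human foreskin fibroblasts in the hDFCGF system were dosed with compound for 24 h; PAI-1 was quantified by ELISA. Bidirectional curve fitting used DMSO as negative control and baseline.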
# [8] = read-out: Intercellular Adhesion Molecule 1 (ICAM1), ICAM1 (gene 3383); assay: BSK_KF3CT_ICAM1: BioMAP Diversity Plus: KF3CT Assay for Intercellular Adhesion Molecule 1 (ICAM1) Biomarker Activity (AID 2283067); conditions: primary human keratinocytes with fibroblasts; actives raise or lower the signal
# In short: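 Human keratinocyte–foreskin fibroblast co-culture was treated for 24 h. Cell-surface ICAM-1 was quantified by ELISA, fitted bidirectionally relative to DMSO. Cytotoxicity was checked in parallel cultures by SRB total-protein staining.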
# [9] = read-out: Interferon-gamma inducible Protein 10 (IP10), CXCL10 (gene 3627); assay: BSK_KF3CT_IP10: BioMAP Diversity Plus: KF3CT Assay for Interferon-gamma inducible Protein 10 (IP10) Biomarker Activity (AID 2283068); conditions: primary human keratinocytes with fibroblasts; actives raise or lower the signal
# In short: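 Human keratinocyte plus foreskin fibroblast primary co-culture exposed to test chemical for 24 h; IP-10 measured by ELISA. Concentration-response fitted bidirectionally against DMSO control as baseline.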
# [10] = BSK_KF3CT_SRB: Viability Assessment in the BioMAP Diversity Plus: KF3CT Assay (AID 2283069); conditions: primary human keratinocytes with fibroblasts;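 note: total protein by sulforhodamine B staining as a cytotoxicity measure; read 24 h after compound addition; fitted for both signal gain and loss against DMSO baseline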
# In short: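 Human keratinocyte and foreskin fibroblast co-culture exposed to chemical for 24 h. Total protein measured in parallel cultures by 0.1% sulforhodamine B staining after 10% TCA fixation, read at 560 nm; bidirectional fit relative to DMSO.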
# [11] = read-out: Interleukin-1 alpha (IL1a), IL1A (gene 3552); assay: BSK_KF3CT_IL1a: BioMAP Diversity Plus: KF3CT Assay for Interleukin-1 alpha (IL1a) Biomarker Activity (AID 2283070); conditions: primary human keratinocytes with fibroblasts; actives raise or lower the signal
# In short: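 Primary human keratinocyte plus foreskin fibroblast co-culture, dosed and measured at 24 h in 96-well plates. IL-1a level quantified by ELISA; bidirectional fit relative to DMSO.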
# [12] = read-out: TIMP metallopeptidase inhibitor 2 (TIMP2), TIMP2 (gene 7077); assay: BSK_KF3CT_TIMP2: BioMAP Diversity Plus: KF3CT Assay for TIMP metallopeptidase inhibitor 2 (TIMP2) Biomarker Activity (AID 2283071); conditions: primary human keratinocytes with fibroblasts; actives raise or lower the signal
# In short: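 Human primary keratinocyte/foreskin fibroblast co-culture dosed with chemical and sampled at 24 h. TIMP-2 levels quantified by ELISA; bidirectional fitting against DMSO negative control as baseline.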
# [13] = read-out: Matrix Metallopeptidase 9 (MMP9), MMP9 (gene 4318); assay: BSK_KF3CT_MMP9: BioMAP Diversity Plus: KF3CT Assay for Matrix Metallopeptidase 9 (MMP9) Biomarker Activity (AID 2283074); conditions: primary human keratinocytes with fibroblasts; actives raise or lower the signal
# In short: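 Human keratinocyte and foreskin fibroblast co-culture exposed to chemicals for 24 h; MMP9 biomarker measured by ELISA, bidirectional fitting relative to DMSO; cytotoxicity tracked by SRB total protein staining in parallel cultures.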
# [14] = read-out: urokinase plasminogen activator (uPA), PLAU (gene 5328); assay: BSK_KF3CT_uPA: BioMAP Diversity Plus: KF3CT Assay for urokinase plasminogen activator (uPA) Biomarker Activity (AID 2283075); conditions: primary human keratinocytes with fibroblasts; actives raise or lower the signal
# In short: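 Primary human keratinocyte/foreskin fibroblast co-culture exposed to chemical; uPA measured by ELISA at 24 h. Bidirectional fit versus DMSO, with parallel SRB total-protein staining for cytotoxicity.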
# [15] = BSK_LPS_SRB: Viability Assessment in the BioMAP Diversity Plus: LPS Assay (AID 2283079); conditions: primary human HUVEC with PBMC;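 note: total protein by sulforhodamine B absorbance as a cytotoxicity measure; measured one day after compound addition; fitted in both directions against DMSO so loss or gain of signal counts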
# In short: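 Co-culture of human umbilical vein endothelial cells and PBMC, read 24 h after dosing. Total protein by 0.1% SRB staining after 10% TCA fixation, absorbance at 560 nm; bidirectional fit against DMSO.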
# [16] = read-out: Interleukin-1 alpha (IL1a), IL1A (gene 3552); assay: BSK_LPS_IL1a: BioMAP Diversity Plus: LPS Assay for Interleukin-1 alpha (IL1a) Biomarker Activity (AID 2283080); conditions: primary human HUVEC with PBMC; actives raise or lower the signal
# In short: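 Human umbilical vein endothelial cells co-cultured with PBMC and stimulated with LPS; IL-1a measured by ELISA 24 h after dosing. Bidirectional fitting against DMSO; cytotoxicity checked by SRB staining in parallel cultures.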
# [17] = BSK_LPS_PGE2: BioMAP Diversity Plus: LPS Assay for Prostaglandin E2 (PGE2) Biomarker Activity (AID 2283082); conditions: primary human HUVEC with PBMC; actives raise or lower the signal;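 for AC50: secreted prostaglandin E2 measured by ELISA in LPS-stimulated co-culture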
# In short: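 HUVEC plus PBMC co-culture stimulated with LPS; secreted PGE2 quantified by ELISA 24 h after chemical dosing. Activity fitted bidirectionally against DMSO as negative control and baseline; parallel SRB total-protein staining served as cytotoxicity check.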
# [18] = read-out: Macrophage colony-stimulating factor (MCSF), CSF1 (gene 1435); assay: BSK_LPS_MCSF: BioMAP Diversity Plus: LPS Assay for Macrophage colony-stimulating factor (MCSF) Biomarker Activity (AID 2283083); conditions: primary human HUVEC with PBMC; actives raise or lower the signal
# In short: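 HUVEC–PBMC co-culture, M-CSF measured by ELISA 24 h after chemical dosing. Fitted in both directions relative to DMSO as negative control; overt cytotoxicity assessed by SRB total-protein staining in parallel cultures.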
# [19] = read-out: Tumor necrosis factor (Homo sapiens) (UniProt P01375); assay: BSK_LPS_TNFa: BioMAP Diversity Plus: LPS Assay for Tumour Necrosis Factor alpha (TNFa) Biomarker Activity (AID 2283085); conditions: primary human HUVEC with PBMC; actives raise or lower the signal
# In short: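 Human umbilical vein endothelial cells co-cultured with PBMC were exposed to test chemical and TNFa measured by ELISA 24 h after dosing. Bidirectional curve fitting was done relative to DMSO as negative control and baseline.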
# [20] = read-out: Vascular cell adhesion molecule 1 (VCAM1), VCAM1 (gene 7412); assay: BSK_LPS_VCAM1: BioMAP Diversity Plus: LPS Assay for Vascular cell adhesion molecule 1 (VCAM1) Biomarker Activity (AID 2283086); conditions: primary human HUVEC with PBMC; actives raise or lower the signal
# In short: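 Human umbilical vein endothelial cells co-cultured with peripheral blood mononuclear cells under LPS stimulation were exposed to test chemical for 24 h. VCAM-1 levels were then measured by ELISA, with bidirectional curve fitting relative to DMSO as negative control and baseline.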
# Tumor necrosis factor (Homo sapiens), sequence (P01375 whole entry, looked up): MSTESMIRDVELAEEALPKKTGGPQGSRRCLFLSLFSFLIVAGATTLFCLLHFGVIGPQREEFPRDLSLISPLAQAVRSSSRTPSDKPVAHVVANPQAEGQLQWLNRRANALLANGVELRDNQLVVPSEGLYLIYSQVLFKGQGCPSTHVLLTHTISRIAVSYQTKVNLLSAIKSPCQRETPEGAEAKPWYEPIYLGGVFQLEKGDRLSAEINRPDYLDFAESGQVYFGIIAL
smiles,measurement,setting,value
CCC(C)=NO,outcome,[1],inactive
same,outcome,[2],inactive
same,outcome,[3],inactive
same,outcome,[4],inactive
same,outcome,[5],inactive
same,outcome,[6],inactive
same,outcome,[7],inactive
same,outcome,[8],inactive
same,outcome,[9],inactive
same,outcome,[10],inactive
same,outcome,[11],inactive
same,outcome,[12],inactive
same,outcome,[13],inactive
same,outcome,[14],inactive
same,outcome,[15],inactive
same,outcome,[16],inactive
same,outcome,[17],inactive
same,outcome,[18],inactive
same,outcome,[19],inactive
same,outcome,[20],inactive
CCCCCCC(O)CCCCCCCCCCC(=O)OC (stereo not given),outcome,[1],inactive
same,outcome,[2],inactive
same,AC50,[3],4.09 µM (active)
same,outcome,[4],inactive
same,outcome,[5],inactive
same,outcome,[6],inactive
same,AC50,[7],6.22 µM (active)
same,outcome,[8],inactive
same,outcome,[9],inactive
same,outcome,[10],inactive
same,outcome,[11],inactive
same,outcome,[12],inactive
same,outcome,[13],inactive
same,outcome,[14],inactive
same,outcome,[15],inactive
same,outcome,[16],inactive
same,AC50,[17],1.73 µM (active)
same,outcome,[18],inactive
same,outcome,[19],inactive
same,outcome,[20],inactive
COC(=O)/C=C\C(=O)OC,outcome,[1],inactive
same,outcome,[2],inactive
same,outcome,[3],inactive
same,outcome,[4],inactive
same,outcome,[5],inactive
same,outcome,[6],inactive
same,outcome,[7],inactive
same,outcome,[8],inactive
same,outcome,[9],inactive
same,outcome,[10],inactive
same,outcome,[11],inactive
same,outcome,[12],inactive
same,outcome,[13],inactive
same,outcome,[14],inactive
same,outcome,[15],inactive
same,outcome,[16],inactive
same,outcome,[17],inactive
same,outcome,[18],inactive
same,outcome,[19],inactive
same,AC50,[20],8.6 µM (active)
CC[N+](CC)(CC(=O)Nc1c(C)cccc1C)Cc1ccccc1,outcome,[1],inactive
same,outcome,[2],inactive
same,outcome,[3],inactive
same,outcome,[4],inactive
same,outcome,[5],inactive
same,outcome,[6],inactive
same,outcome,[7],inactive
same,outcome,[8],inactive
same,outcome,[9],inactive
same,outcome,[10],inactive
same,outcome,[11],inactive
same,outcome,[12],inactive
same,outcome,[13],inactive
same,outcome,[14],inactive
same,outcome,[15],inactive
same,outcome,[16],inactive
same,outcome,[17],inactive
same,outcome,[18],inactive
same,outcome,[19],inactive
same,outcome,[20],inactive
O=C(C(=O)c1ccccc1)c1ccccc1,outcome,[1],inactive
same,outcome,[2],inactive
same,outcome,[3],inactive
same,outcome,[4],inactive
same,outcome,[5],inactive
same,outcome,[6],inactive
same,outcome,[7],inactive
same,outcome,[8],inactive
same,outcome,[9],inactive
same,outcome,[10],inactive
same,outcome,[11],inactive
same,outcome,[12],inactive
same,outcome,[13],inactive
same,outcome,[14],inactive
same,outcome,[15],inactive
same,outcome,[16],inactive
same,outcome,[17],inactive
same,outcome,[18],inactive
same,outcome,[19],inactive
same,outcome,[20],inactive
CN(C)CCC(c1ccc(Cl)cc1)c1ccccn1 (stereo not given),outcome,[1],inactive
same,outcome,[2],inactive
same,outcome,[3],inactive
same,outcome,[4],inactive
same,outcome,[5],inactive
same,outcome,[6],inactive
same,outcome,[7],inactive
same,outcome,[8],inactive
same,outcome,[9],inactive
same,outcome,[10],inactive
same,outcome,[11],inactive
same,outcome,[12],inactive
same,outcome,[13],inactive
same,outcome,[14],inactive
same,outcome,[15],inactive
same,outcome,[16],inactive
same,outcome,[17],inactive
same,outcome,[18],inactive
same,outcome,[19],inactive
same,outcome,[20],inactive
COc1ccc(C(=O)c2ccccc2O)c(O)c1,outcome,[1],inactive
same,outcome,[2],inactive
same,AC50,[3],25.3 µM (active) and 27 µM (active)
same,outcome,[4],inactive
same,outcome,[5],inactive
same,outcome,[6],inactive
same,outcome,[7],inactive
same,outcome,[8],inactive
same,outcome,[9],inactive
same,outcome,[10],inactive
same,outcome,[11],inactive
same,outcome,[12],inactive
same,outcome,[13],inactive
same,outcome,[14],inactive
same,outcome,[15],inactive
same,outcome,[16],inactive
same,AC50,[17],6.03 µM (active)
same,outcome,[18],inactive
same,outcome,[19],inactive
same,outcome,[20],inactive
CCCCC(CC)COC(=O)C=Cc1ccc(OC)cc1 (stereo not given),outcome,[1],inactive
same,outcome,[2],inactive
same,AC50,[3],13.2 µM (active) and 11.7 µM (active)
same,outcome,[4],inactive
same,outcome,[5],inactive
same,outcome,[6],inactive
same,outcome,[7],inactive
same,outcome,[8],inactive
same,outcome,[9],inactive
same,outcome,[10],inactive
same,outcome,[11],inactive
same,outcome,[12],inactive
same,outcome,[13],inactive
same,outcome,[14],inactive
same,AC50,[15],32.1 µM (active) and 36.7 µM (active)
same,outcome,[16],inactive
same,outcome,[17],inactive
same,AC50,[18],32 µM (active) and 14.8 µM (active)
same,outcome,[19],inactive
same,outcome,[20],inactive
